“And” between values parts separate entries of the source, which are not always exact repeats. Equal entries are not always repeated. Records with an inconclusive call do not appear. Some structures have more than one record in an assay (separate samples or runs), and their calls can disagree. The source made the active and inactive calls. Unless noted, calls follow the shape of the dose curve; as a rule, active = well fitted curve in the direction sought with a large enough effect in the repeat runs; inconclusive = weak or mixed curves; inactive = no such curve, though single readings can be large; an effect the other way counts as inactive or inconclusive.
Tests used:
[1] = qHTS assay to identify small molecule agonists of the vitamin D receptor (VDR) signaling pathway - cell viability counter screen (AID 743224); also: nearly all actives have a fitted effect of over 50% in size; also: potency is read from the fitted curve at half-maximal effect
Method in brief: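 Viability is measured in the same wells as the VDR-bla reporter assay: after 16 h compound treatment and 2 h substrate loading, CellTiter-Glo is added and luminescence read 30 min later.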

[2] = qHTS assay to identify small molecule agonists of the NFkB signaling pathway - cell viability counter screen (AID 1159515; calls by dose curve; also: nearly all actives have a fitted effect of over 55% in size; also: potency is read from the fitted curve at half-maximal effect)
Method in brief: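 Multiplexed viability readout: after the 5 hr compound exposure and 1.5 hr FRET substrate step, CellTiter-Glo reagent went into the same NFkB-bla ME-180 wells; ATP luminescence was measured after 30 min at room temperature.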

[3] = qHTS assay to identify small molecule agonists of the endoplasmic reticulum stress response signaling pathway (AID 1159516; active = well fitted activation curve with a large enough effect in the signal ratio in the repeat runs, not every such curve was filed as active; the % refers to the signal ratio)
Method in brief: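 Tox21 10K library screened in quantitative HTS format on ESRE-bla HeLa cells, a beta-lactamase reporter under ER stress response element control; 5 hr treatment, FRET read.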

[4] = qHTS assay to identify small molecule agonists of the endoplasmic reticulum stress response signaling pathway - cell viability counter screen (AID 1159517; calls by dose curve; also: nearly all actives have a fitted effect of over 50% in size; also: potency is read from the fitted curve at half-maximal effect)
Method in brief: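 Counter-screen wells were identical to the reporter wells. Cells were plated at 1,500 per well and dosed for 5 hr, then read for luminescence 30 min after CellTiter-Glo addition.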

[5] = molecular target: Nuclear receptor ROR-gamma (Homo sapiens) (UniProt P51449); assay: qHTS assay to identify small molecule antagonists of the retinoid-related orphan receptor gamma (ROR-gamma) signaling pathway (AID 1159521; also: nearly all actives have a fitted effect of over 50% in size; also: potency is read from the fitted curve at half-maximal effect)
Method in brief: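 Readout: ONE-Glo luciferase luminescence, 30 min at room temperature. System: Tet-on RORγ CHO, RORE-LUC. Sequence: compound 2 h, doxycycline 1 uM final, 16 h at 37 C.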

[6] = qHTS assay to identify small molecule agonists of the AP-1 signaling pathway - cell viability counter screen (AID 1159525; calls by dose curve; also: nearly all actives have a fitted effect of over 55% in size)
Method in brief: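 AP-1-bla ME-180 cells in Opti-MEM with 0.5% dialyzed FBS, compound exposure 5 h at 37 C in 15-point titration. Viability read in the same wells as ATP content by CellTiter-Glo luminescence, normalised to tetra-n-octylammonium bromide and DMSO controls.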

[7] = qHTS assay to identify small molecule agonists of the AP-1 signaling pathway (AID 1159526; calls by dose curve)
[8] = qHTS assay to identify small molecule agonists of the RXR signaling pathway - cell viability counter screen (AID 1159529); also: nearly all actives have a fitted effect of over 50% in size; also: potency is read from the fitted curve at half-maximal effect
Method in brief: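 Tox21 10K compounds were tested for cytotoxicity against GeneBLAzer RXR-alpha HEK 293T cells grown in 2% charcoal-stripped FBS. Exposure lasted 16 hr at 37 C, 5% CO2; viability read by CellTiter-Glo luminescence.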

[9] = qHTS assay to identify small molecule antagonists of the retinoid acid receptor (RAR) signaling pathway - cell viability counter screen (AID 1159551); also: nearly all actives have a fitted effect of over 35% in size; also: potency is read from the fitted curve at half-maximal effect
Method in brief: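 Cytotoxicity counter screen in C3RL4 cells: 6 h compound exposure with 1 uM retinol (final), viability from cellular ATP by luminescence.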

[10] = qHTS assay to identify small molecule antagonists of the retinoic acid receptor (RAR) signaling pathway (AID 1159552; also: nearly all actives have a fitted effect of over 50% in size; also: potency is read from the fitted curve at half-maximal effect)
Method in brief: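 Overnight-plated C3RL4 reporter cells get compound, then retinol to 1 uM final; plates sit 6 hr at 37 C, 5% CO2. A luciferase reagent is added and light output recorded after 30 min at room temperature.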

[11] = qHTS assay to identify small molecule antagonists of the estrogen related receptor (ERR) signaling pathway from Tox21 library - cell viability counter screen (AID 1224834); also: nearly all actives have a fitted effect of over 30% in size; also: potency is read from the fitted curve at half-maximal effect
Method in brief: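 Cytotoxicity of test substances is gauged in the same ERR cells used for the antagonist screen, after 17.5 h of compound treatment at 37 C, by CellTiter-Fluor fluorescence measured after 30 min.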

[12] = qHTS assay to identify small molecule antagonists of the vitamin D receptor (VDR) signaling pathway - cell viability counter screen (AID 743225); also: nearly all actives have a fitted effect of over 50% in size; also: potency is read from the fitted curve at half-maximal effect
Method in brief: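 Cytotoxicity toward the VDR-bla HEK 293T line was scored by ATP-based CellTiter-Glo luminescence, read in the wells already used for the beta-lactamase readout after 16 h compound treatment under 3 nM 1-alpha,25-dihydroxyvitamin D3 stimulation.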

[13] = molecular target: Retinoic acid receptor RXR-alpha (Homo sapiens) (UniProt P19793); assay: qHTS assay to identify small molecule agonists of the RXR signaling pathway (AID 1159527; calls by dose curve; also: nearly all actives have a fitted effect of over 35% in size; also: potency is read from the fitted curve at half-maximal effect)
Method in brief: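 Reporter activation is measured as beta-lactamase activity via FRET substrate cleavage (emission 460/530 nm) in HEK 293T cells expressing an RXR-alpha-driven bla construct, following 16 hr compound exposure at 37 C.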

[14] = qHTS assay to identify small molecule agonists of the retinoic acid receptor (RAR) signaling pathway (AID 1159553)
Method in brief: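 Agonist activity was scored in C3RL4 cells bearing a retinoic acid response element luciferase construct. Cells were treated with compounds for 6 hr at 37 C, and luciferase signal was measured as luminescence.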

[15] = qHTS assay to identify small molecule antagonists of the retinoid-related orphan receptor gamma (ROR-gamma) signaling pathway - cell viability counter screen (AID 1159520); also: nearly all actives have a fitted effect of over 50% in size; also: potency is read from the fitted curve at half-maximal effect
Method in brief: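 Tet-on ROR gamma CHO cells were given compounds for 2 hr, then doxycycline hyclate at 1 uM final, and incubated 16 hr at 37 C. Viability was measured as ATP content by CellTiter-Glo luminescence.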

Measured: Potency

Sequence of Retinoic acid receptor RXR-alpha (Homo sapiens) (P19793 whole entry, looked up): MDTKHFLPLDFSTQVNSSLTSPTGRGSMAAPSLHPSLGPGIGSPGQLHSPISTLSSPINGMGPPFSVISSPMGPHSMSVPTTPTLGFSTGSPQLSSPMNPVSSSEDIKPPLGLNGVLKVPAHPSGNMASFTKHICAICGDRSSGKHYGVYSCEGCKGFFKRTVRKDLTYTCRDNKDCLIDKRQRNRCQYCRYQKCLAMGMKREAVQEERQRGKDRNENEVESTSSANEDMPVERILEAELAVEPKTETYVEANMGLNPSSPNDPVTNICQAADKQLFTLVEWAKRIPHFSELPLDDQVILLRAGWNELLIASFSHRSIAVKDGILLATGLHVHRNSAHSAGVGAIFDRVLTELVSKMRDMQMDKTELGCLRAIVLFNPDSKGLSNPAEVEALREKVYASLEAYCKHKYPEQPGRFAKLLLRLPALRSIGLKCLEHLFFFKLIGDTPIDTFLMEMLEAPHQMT

CCCOC(=O)c1cc(O)c(O)c(O)c1
inactive: [1] | [2] | [3] | [4] | [6] | [7] | [8] | [9] | [10]
active: [5] 27.2 µM | [11] 54.2 µM and 61.1 µM

COc1ccc(CCN2CCC(Nc3nc4ccccc4n3Cc3ccc(F)cc3)CC2)cc1
inactive: [3] | [7]
active: [1] 3.98 µM and 10.6 µM | [12] 6.3 µM and 23.9 µM | [2] 17.8 µM | [4] 31.6 µM | [5] 9.9 µM and 11.9 µM | [9] 44.2 µM | [10] 2.11 µM

O=Cc1ccc(Cl)cc1
inactive: [1] | [2] | [3] | [4] | [5] | [6] | [7] | [13] | [9] | [10] | [11]

CC(C)(O)CCC(C)(C)O
inactive: [1] | [2] | [3] | [4] | [5] | [6] | [7] | [13] | [8] | [9] | [10] | [14]

CCC(CO)(CO)COCC(CC)(CO)CO
inactive: [1] | [2] | [3] | [4] | [5] | [6] | [7] | [13] | [9] | [10] | [14]

C=CC(=O)OCCCCCCOC(=O)C=C
active: [10] 13.9 µM and 21.7 µM | [11] 54.5 µM
44.2 µM (active) and inactive: [1]
inactive: [12] | [2] | [3] | [4] | [6] | [8] | [14]

Cc1cc(C2(c3cc(C)c(O)cc3C)OS(=O)(=O)c3ccccc32)c(C)cc1O
active: [11] 21.7 µM and 24.3 µM
inactive: [1] | [12] | [2] | [3] | [5] | [7] | [13] | [9]

COc1ccc(CCN(C)CCCC(C#N)(c2ccc(OC)c(OC)c2)C(C)C)cc1OC (stereo not given)
active: [11] 54.4 µM
inactive: [2] | [4] | [5] | [6] | [9]

O=C1OC2(c3ccc(O)cc3Oc3cc(O)ccc32)c2ccccc21
inactive: [1] | [12] | [2] | [4] | [15] | [5] | [6] | [8] | [9]

CNCCC(Oc1ccc(C(F)(F)F)cc1)c1ccccc1 (stereo not given)
active: [8] 27.2 µM and 23.9 µM | [10] 53.8 µM
48.4 µM (active) and inactive: [1]
inactive: [3] | [4] | [15] | [6] | [9]

O=C(Nc1ccccc1SSc1ccccc1NC(=O)c1ccccc1)c1ccccc1
inactive: [2] | [4] | [9]
active: [1] 12.4 µM and 12.3 µM | [15] 24.3 µM | [5] 8.68 µM and 17.2 µM | [10] 15.4 µM | [11] 43.5 µM and 48.6 µM

CCCCCC(=O)O[C@]1(C(C)=O)CC[C@H]2[C@@H]3CCC4=CC(=O)CC[C@]4(C)[C@H]3CC[C@@]21C
43.4 µM (active) and inactive: [1]
inactive: [2] | [4] | [6] | [7] | [9]
active: [5] 27.1 µM and 23.7 µM | [8] 19.4 µM and 23.9 µM | [11] 48.2 µM and 29.8 µM

O=C(O[C@@H]1Cc2c(O)cc(O)cc2O[C@@H]1c1cc(O)c(O)c(O)c1)c1cc(O)c(O)c(O)c1
inactive: [1] | [2] | [4] | [6] | [13] | [8] | [9] | [10]

Nc1cc(S(=O)(=O)O)cc2cc(S(=O)(=O)O)cc(O)c12
inactive: [1] | [12] | [2] | [4] | [6] | [7] | [8] | [9]
inactive and 24.5 µM (active): [13]
inactive and 30.6 µM (active): [5]

Nc1nc(=S)c2[nH]cnc2[nH]1
inactive: [2] | [4] | [6] | [7] | [9]
inactive and 24.3 µM (active): [10]
active: [1] 1.74 µM and 3.35 µM | [11] 11.9 µM and 4.33 µM
26.6 µM (active) and inactive: [5]

From PubChem BioAssay (Tox21)
